# Results filed as inconclusive are left out. Entries that show only a call come without a potency. Active and inactive are the calls of the source. Calls come from the whole dose curve; as a rule, active = well fitted inhibition curve with a large enough effect; inconclusive = small, poorly fitted or top-dose-only effect; inactive = no such curve, though single readings can be large or run the other way. Square brackets hold non-standard residues; d marks the D form. Peptide text beside a SMILES is read from it. ξ: configuration not given here. ξLac(3-iPr) = CC(C)CC(O)C(=O)O; NMeV = CN[CH](C(=O)O)C(C)C; βAla = NCCC(=O)O
# Target: Retinaldehyde dehydrogenase 3 (Homo sapiens) (UniProt P47895)
# Experiment: qHTS for Inhibitors of the Aldehyde Dehydrogenase Family (ALDH1A3) Primary screen (AID 2061315)
# Settings: ALDH inhibition qHTS; series mostly up to 56 µM
Compound,Potency,"activity change, negative = inhibition"
CS(=O)(=O)N(CC(=O)NCC1CC1)c1cc(C(F)(F)F)ccc1Cl,inactive,
O=c1c2cccnc2n(-c2cccc([N+](=O)[O-])c2)c(=O)n1Cc1ccncc1,inactive,
CC(=O)NC(C(=O)O[C@H]1CCC(C)(C)[C@@H]2CC=C3C(=O)OCC3(O)[C@@]12C)C(C)C (some centres not stated),inactive,
CC(C)c1cc2c(N3CCN(C4=NCC(C)(C)S4)CC3)ncnc2s1,inactive,
CC(=O)OC1CC(C)(C(=O)O)CC2C3=CC(=O)C4C5(C)CCC(OC6OC(C(=O)O)C(O)C(O)C6OC6OC(C(=O)O)C(O)C(O)C6O)C(C)(C)C5CCC4(C)C3(C)CCC12C (configuration not stated),inactive,
CC(C)CC1OC(=O)C2CCCN2C(=O)CCNC(=O)C(Cc2ccccc2)NC(=O)C(C(C)C)N(C)C(=O)C(C(C)C)N(C)C1=O (configuration not stated) (cyclo([ξLac(3-iPr)][NMeV][NMeV]F[βAla]P); configuration not given here),inactive,
C[C@@H]1O[C@@H](O[C@H]2[C@H](O)[C@@H](O)[C@H](OC[C@H]3O[C@@H](OC(=O)[C@]45CCC(C)(C)C[C@H]4C4=CCC6[C@@]7(C)C[C@H](O)[C@H](O[C@@H]8O[C@H](CO)[C@@H](O)[C@H](O)[C@H]8O)[C@@](C)(C(=O)O)C7CC[C@@]6(C)[C@]4(C)CC5)[C@H](O[C@@H]4O[C@H](CO)[C@@H](O)[C@H](O)[C@H]4O)[C@@H](O)[C@@H]3O)O[C@@H]2CO)[C@H](O)[C@H](O)[C@H]1O (some centres not stated),,-4.1% [at 11.2 µM] (inactive)
CC1(C)CC[C@]2(C(=O)O[C@@H]3O[C@H](CO)[C@@H](O)[C@H](O)[C@H]3O)CC[C@]3(C)C(=CCC4[C@@]5(C)CC[C@H](O[C@@H]6O[C@H](C(=O)O)[C@H](O)[C@H](O)[C@H]6O)C(C)(C)C5CC[C@]43C)[C@@H]2C1 (some centres not stated),inactive,
CC#C[C@@H](CC(=O)O)c1ccc(OCc2ccc(CN3CCC4(C=Cc5ccccc54)CC3)s2)cc1,inactive,
C[C@@H]1O[C@@H](O[C@H]2[C@H](O[C@H]3[C@H](O[C@H]4CC[C@@]5(C)C(CC[C@]6(C)C5CC=C5[C@@H]7CC(C)(C)CC[C@]7(C(=O)O[C@@H]7O[C@H](CO)[C@@H](O[C@@H]8O[C@@H](C)[C@H](O)[C@@H](O)[C@H]8O)[C@H](O)[C@H]7O)CC[C@]56C)C4(C)C)OC[C@H](O)[C@@H]3O)O[C@H](CO)[C@@H](O)[C@@H]2O)[C@H](O)[C@H](O)[C@H]1O (some centres not stated),,-3.58% [at 11.2 µM] (inactive)
Cc1cc(C(N)=O)ccc1-n1c(CCC(=O)O)ccc1-c1ccc(-n2ccnc2)cc1,inactive,
CCN(Cc1cccnc1)C(=O)CN(c1ccc(OC)nc1)S(=O)(=O)c1ccccc1C,inactive,
Cc1onc(-c2c(F)cccc2Cl)c1C(=O)N[C@@H]1C(=O)N2[C@@H]1SC(C)(C)[C@@H]2C(=O)O,inactive,
O=c1[nH]c([C@@H]2CCCN2)nc2c1oc1ccc(Cl)cc12,inactive,
CC(C)(O)C1CC(=O)C2(C)C(CCC3(C)C(c4ccoc4)OC(=O)C4OC432)C12CCC(=O)OC2 (configuration not stated),inactive,
C=C(CO[C@@H]1O[C@H](CO[C@@H]2OC[C@](O)(CO)[C@H]2O)[C@@H](O)[C@H](O)[C@H]1O)C1Cc2cc(C(C)=O)ccc2O1 (some centres not stated),inactive,

Compound,Potency,"activity change, negative = inhibition"
COc1cccc(OC)c1-c1ccc(C[C@H](NC(=O)c2c(Cl)cccc2Cl)C(=O)O)cc1,inactive,
CC1=CCC2C(C)(C)CCC[C@]2(C)[C@@]12CC[C@](C)(CC(=O)O)O2 (some centres not stated),inactive,
C=CC(C)(CC/C=C(\C)C(=O)OC)OC1OC(COC(=O)CC(C)(O)CC(=O)O)C(O)C(O)C1O (configuration not stated),inactive,
CC12CC34C=CC(=O)C(C)(CCC(=O)O)C3C(CC1C4)O2 (configuration not stated),inactive,
Cc1sc2c(c1C)C(c1ccc(Cl)cc1)=N[C@H](CC(=O)NCCCCNC(=O)COc1cccc3c1C(=O)N([C@H]1CCC(=O)NC1=O)C3=O)c1nnc(C)n1-2,inactive,
CC(=O)Nc1ccn(C2COC(COC(=O)c3ccccc3)O2)c(=O)n1 (configuration not stated),inactive,
CC1(C)C2CC[C@@]34CC(CC[C@H]3[C@]2(C)CC[C@@H]1O[C@@H]1O[C@H](CO)[C@@H](O)[C@H](O)[C@H]1O)[C@](C)(O)C4 (some centres not stated),inactive,
O=C(NCCN1CCCC1)c1cc(-c2ccc(CN3CCOCC3)cc2)nc2ccc(F)cc12,inactive,
CCc1nn(CCO)c(CC)c1Oc1cc(C#N)cc(C#N)c1,inactive,
C[C@@H]1CC[C@H]2C(C)(C)[C@H](O)[C@H](O)C[C@]2(C)[C@@]12Cc1c(O)cc3c(c1O2)CNC3=O,inactive,
C/C(=C/CO)CCC1C(C)CCC2C(C)(C)CCCC12C (configuration not stated),inactive,
COc1c2c(c(C)c3c1C(=O)OC3)O[C@@]1(C)CC(O)C(C(C)(C)O)[C@](C)(CCC(=O)O)[C@H]1C2 (some centres not stated),inactive,
C=CC(C)(O)C1CC2C3(C)CCCC(C)(C)C3C(O)C(O)C2(C)O1 (configuration not stated),inactive,
CC(=O)O[C@H]1[C@H](O)C[C@@]2(C)C(CC[C@]3(C)C2CC=C2C4CC(C)(C)CC[C@]4(C(=O)O)CC[C@]23C)C1(C)C (some centres not stated),inactive,
C=C1C(O)CC2C(C(=O)O)=COC(O[C@@H]3O[C@H](COC(=O)c4ccc(O)cc4)[C@@H](O)[C@H](O)[C@H]3O)C12 (some centres not stated),inactive,
CC(C)C[C@H](CC(=O)NO)C(=O)N[C@H](C(=O)N[C@@H](C)C(=O)NCCN)C(C)(C)C,,-12.1% [at 11.2 µM] (inactive)

# From PubChem BioAssay (NCATS)
